# Source: PubChem (Broad Institute)
# RAD52 anneal inh – RAD52 (human) annealing inhibition; recombinant RAD52 DNA annealing, FRET fluorescence; inhibition, % at 18.7 µM; 0.46% of 360,000 active;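 active = every replicate showing at least 50% inhibition; inconclusive = mean inhibition at least 50% but not in every replicate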
# MLL AF4-AF9 inh – blocks AF4 peptide binding to human AF9; 0.47% of 350,000 active; P42568; inhibition, % at 10 µM; AlphaScreen, biotin-AF4 peptide binding to FLAG-AF9; AID 651704;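 active = every replicate reaching a set inhibition limit, whatever the replicate mean, cut at about 25% in these data; inconclusive = mean inhibition reaches that limit but some replicates miss it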;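 also: 0% = plate neutral control median and 100% = total signal loss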
# ERAP1 inh – ERAP1 (human) enzyme inhibition; Q9NZ08; recombinant ERAP1, Leu-AMC fluorescence, 60 min; inhibition, % at 10.7 µM; 0.15% of 340,000 active; AID 652197;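 active = mean replicate inhibition of at least 30%, or all replicates individually reaching that 30% level; inactive = mean below 30% and not every replicate reaching it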;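 also: 0% = neutral control wells and 100% = L-leucinethiol positive control wells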
# Target sequence (Q9NZ08 whole entry, looked up): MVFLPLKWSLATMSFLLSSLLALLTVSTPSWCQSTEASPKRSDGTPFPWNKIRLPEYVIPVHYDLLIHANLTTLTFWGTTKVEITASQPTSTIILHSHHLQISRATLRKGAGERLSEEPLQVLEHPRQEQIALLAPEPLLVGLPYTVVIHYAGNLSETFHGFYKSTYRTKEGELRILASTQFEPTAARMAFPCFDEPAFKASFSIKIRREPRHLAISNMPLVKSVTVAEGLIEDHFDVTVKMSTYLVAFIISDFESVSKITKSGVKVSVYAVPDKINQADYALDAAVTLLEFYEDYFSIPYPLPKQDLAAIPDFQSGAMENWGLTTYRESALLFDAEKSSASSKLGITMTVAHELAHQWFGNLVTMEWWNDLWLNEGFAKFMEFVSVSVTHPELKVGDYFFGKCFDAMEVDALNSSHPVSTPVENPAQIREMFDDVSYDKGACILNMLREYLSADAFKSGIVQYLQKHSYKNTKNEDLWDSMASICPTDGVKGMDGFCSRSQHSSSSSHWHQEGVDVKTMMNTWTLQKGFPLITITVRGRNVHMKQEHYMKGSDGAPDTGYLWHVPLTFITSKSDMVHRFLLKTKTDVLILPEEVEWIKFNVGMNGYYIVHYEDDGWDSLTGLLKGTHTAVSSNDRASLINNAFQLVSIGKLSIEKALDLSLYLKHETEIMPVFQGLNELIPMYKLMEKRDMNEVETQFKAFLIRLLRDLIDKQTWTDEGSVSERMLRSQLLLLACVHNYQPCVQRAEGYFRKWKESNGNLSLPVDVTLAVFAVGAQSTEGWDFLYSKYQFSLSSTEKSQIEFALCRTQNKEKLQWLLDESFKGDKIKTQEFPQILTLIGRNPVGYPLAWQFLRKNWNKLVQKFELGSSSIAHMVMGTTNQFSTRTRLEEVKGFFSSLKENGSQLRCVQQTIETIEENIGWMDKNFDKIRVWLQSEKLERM
# FGF22 binding – binders of recombinant human FGF22 by thermal shift; AID 651658; Q9HCT0; SYPRO orange fluorescence; percent of sucrose octasulfate shift, DMSO zero; 1.5% of 340,000 active; activity (Tm shift, normalised), % at 9.99 µM;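 active = mean Tm shift, scaled 0 neutral to 100 positive control, at about 1.3% or above, every replicate too, limit read from the data; inconclusive = no clear call, values can overlap the other calls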
# DENV2 CPE – inhibitors of DENV2 cytopathic effect. DENV2-infected cells, cytopathic effect rescue, plate reader. CPE inhibition, % at 9.99 µM. 1.7% of 350,000 active; in the data active = CPE inhibition above about 20%, passing the limit was not always enough; inconclusive = no clear call, values can overlap the other calls; tested in BHK-21 cells;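 also: 0% = median of neutral control wells and 100% = median of positive control wells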
# * = called active by the depositor; ? = inconclusive; nt = no result given; ! = not active in a repeat. Compounds with a hit are over-represented: about 4% of the library has one in this group of screens.
SMILES,RAD52 anneal inh,MLL AF4-AF9 inh,ERAP1 inh,FGF22 binding,DENV2 CPE
COc1ccc(CN(C)C[C@@H]2Oc3ccc(NS(C)(=O)=O)cc3C(=O)N([C@H](C)CO)C[C@H]2C)cc1,-1,-3,1,0,25*
O=C(NCC[C@@H]1CC[C@H](NS(=O)(=O)c2cccc(F)c2)[C@H](CO)O1)Nc1cc(F)ccc1F,6,-3,3,0,5
Cc1ccc(S(=O)(=O)NCC(=O)OCC(=O)N(Cc2ccccc2)C(C)(C)C)cc1,-16,-16,-5,0,93*
Fc1ccc(NC(=S)NN=Cc2ccccc2Cl)cc1,-6,0,4,43*,-6
COc1ccc(C(CC(=O)O)c2ccc3c(c2)OCO3)cc1 (centres undefined),-8,-2,-4,0,-3
Cc1cccc(NC(=S)Nn2cnnc2)c1C,-2,0,-1,43*,18
O=C(C1CCC1)N1CC(=O)N2[C@@H](CO)[C@@H](c3ccc(C4=CCCCC4)cc3)[C@@H]2C1,-2,2,2,nt,-7
CC(C)NC(=O)Nc1ccc2c(c1)C(=O)N([C@@H](C)CO)C[C@@H](C)[C@@H](CN(C)Cc1ccncc1)OCCCC[C@H](C)O2,10,-1,4,0,1
CCOc1ccc(Nc2nc(N)nc(CCl)n2)cc1,0,3,2,0,-5
C[C@H]1CN([C@@H](C)CO)C(=O)CCCn2cc(nn2)CO[C@@H]1CN(C)C(=O)Nc1ccccc1F,3,-2,0,0,7
O=C(C1CCCCC1)N1CC(=O)N2[C@H](CO)[C@H](c3ccc(C#CCc4ccccc4)cc3)[C@H]2C1,6,2,2,nt,25*
C=CC[C@]12C=C(OC)C(=O)C(OC)=C1O[C@@H](c1ccc3c(c1)OCO3)[C@H]2C,1,-1,0,0,30*
COc1ccc(-c2ccc([C@H]3[C@@H](CO)N4CCCCN(C(=O)NC(C)C)C[C@H]34)cc2)cc1,-1,3,1,0,31*
CC(OC(=O)c1ccc(Cl)c(S(=O)(=O)Nc2ccc(F)cc2)c1)C(=O)NC(N)=O (centres undefined),-6,40*,-5,0,0
Nn1c(Cc2ccccc2)nc2ccccc2c1=O,-7,-1,nt,0,2
C[C@@H]1CN([C@@H](C)CO)C(=O)c2cc(NS(=O)(=O)c3cccs3)ccc2O[C@@H](C)CCCCO[C@H]1CN(C)C(=O)Nc1ccc(F)cc1,-24,-1,4,0,-5
COC(=O)[C@@]12C[C@@H](CC(=O)NCc3ccccc3)C(=O)N(Cc3ccco3)C1=CCC(C)(C)C2,-8,3,-6,0,6
O=C(CSc1cccc[n+]1[O-])CSc1cccc[n+]1[O-],-10,-12,0,43*,-1
CC1(C)NC(=O)N(CCCCOc2ccc(Cl)cc2C=O)C1=O,-6,0,0,43*,0
O=Cc1c(Cl)nc2ccccn12,1,-1,-6,0,-1
COc1ccc(C#Cc2ccc3c(c2)[C@H]2[C@H](CCN2S(=O)(=O)c2cccc(OC)c2)[C@H](CO)N3C)cc1,62*,2,-1,0,16
CCn1c(C)c(C)c2cc(C(=O)NCCCN3CCCCC3)ccc21,-7,11,1,0,-1
Cc1nc2nc(SCC(=O)NCCCN3CCCCC3)nn2c(C)c1Cc1ccccc1,-6,-1,0,0,-2
CCc1cccc(-n2c(C)cc(O)cc2=O)c1,2,nt,-1,0,61*
C[C@H](CO)N1C[C@H](C)[C@H](CN(C)Cc2ccc(-c3ccccc3)cc2)Oc2ccc(NC(=O)CCCCCC(=O)Nc3ccccc3N)cc2CC1=O,-26,1,3,0,2
SMILES,RAD52 anneal inh,MLL AF4-AF9 inh,ERAP1 inh,FGF22 binding,DENV2 CPE
Cc1ccc(Cl)cc1NC(=O)Nc1cccs1,-21,-1,-2,43*,-1
COc1ccccc1CN1[C@@H](CC(C)=O)c2cc(C(F)(F)F)ccc2S1(=O)=O,-34,-5,nt,0,71*
Cc1ccc(S(=O)(=O)N(C)C[C@@H]2OCCCC[C@@H](C)Oc3ccc(NS(C)(=O)=O)cc3C(=O)N([C@H](C)CO)C[C@H]2C)cc1,-4,-2,2,0,0
COc1cccc(C(=O)C(C#N)=C(SC)SC)c1,-10,-5,-3,0,34*
CC(=O)Oc1cccc(C2=CC(=O)CC(C)(C)C2=O)c1,-2,-3,7,0,22*
C[C@@H]1CCCCO[C@@H](CN(C)Cc2ccc(C(=O)O)cc2)[C@H](C)CN([C@H](C)CO)C(=O)c2cc(NC(=O)c3ccccc3)ccc2O1,8,-5,-2,0,79*
CCN(CC)CCNC(=O)c1[nH]c2ccc(OCc3ccccc3)cc2c1C,23,25*,-1,0,-6
CCCNC(=O)[C@@H]1[C@@H](CO)[C@@H]2Cn3c(ccc(C4=CCCC4)c3=O)[C@H]1N2C(=O)CC,-6,1,-2,0,-2
C[C@@H]1CCCCO[C@@H](CN(C)S(=O)(=O)c2ccc(F)cc2)[C@H](C)CN([C@H](C)CO)C(=O)c2cc(NC(=O)Nc3ccc4c(c3)OCO4)ccc2O1,18,2,0,0,24*
Cc1ccc(S(=O)(=O)N[C@@H]2C=C[C@@H](CC(=O)N3CCc4ccccc4C3)O[C@H]2CO)cc1,-17,-4,-1,-1,13
Oc1ccc(/C=N/n2cc(-c3ccccc3)[nH]c2=S)cc1,-17,-5,5,44*,2
CNC(=O)/C(C#N)=C/c1ccc(-c2ccc(Cl)cc2)o1,-157,5,-2,1.5*,7
CCOC(=O)c1c(NC(=O)CSc2ncccn2)sc2c1CCN(Cc1ccccc1)C2,21,6,-1,43*,nt
CC#CCOCC1CN(C)C(=O)O1 (centres undefined),-11,-3,-1,43*,-6
Cc1ccc(S(=O)(=O)Nc2cccc3c2O[C@@H](CN(C)S(=O)(=O)c2ccc(F)cc2)[C@H](C)CN([C@@H](C)CO)C3=O)cc1,nt,nt,nt,0,-6
COc1cccc(CNC(=O)C[C@H]2CC[C@H]3[C@@H](COc4ccc(NC(C)=O)cc4C(=O)N3C)O2)c1,8,-3,-1,nt,28*
CCC(=O)Nc1ccc2c(c1)OC[C@H](C)N(Cc1cccnc1)C[C@H](C)[C@@H](OC)CN(C)C2=O,9,1,2,0,-12
CCCNC(=O)C[C@@H]1CC[C@H]2[C@@H](COc3ccc(NC(=O)c4cccc(C(F)(F)F)c4)cc3C(=O)N2C)O1,3,1,0,0,24*
